Reference: PubChem BioAssay AID1159580 (chemical genetic matrix, 2015)
“And” between values parts separate entries of the source, which are not always exact repeats. Equal values may be shown once. Out of some 5,500 compounds screened, about 2,000 (36%) were called active. Another 18% or so got no clear call; they are omitted. Some of the results follow. A number with no mark means an inactive call. No stated cut-off is given here; in the data, active means normalized growth mostly below about 0.91 (no sharp cut-off); inconclusive means no clear call, values can overlap the other calls; inactive means mostly above about 0.92.

Experiment: chemical genetic growth profiling, strain panel (AID 1159580);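 further: tested at 20 µM; growth read once vehicle control cultures reached saturation at 30 °C; 1 = growth at the plate median or of vehicle wells; lower values mean less growth of the strain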
Conditions: growth OD

SMILES: CC(C)C(=O)Nc1ccc([N+](=O)[O-])c(C(F)(F)F)c1
- normalized growth (S. cerevisiae deletion strains, locus YKL009W, strain mrt4, hits give low values): 0.984
- normalized growth (S. cerevisiae deletion strains, locus YKL068W, hits give low values): 0.984
- normalized growth (S. cerevisiae deletion strains, locus YKL085W, strain MDH1 (second series), hits give low values): 0.987
- normalized growth (S. cerevisiae deletion strains, locus YKL085W, strain MDH1, hits give low values): 0.987
- normalized growth (S. cerevisiae deletion strains, locus YKL160W, strain elf1, hits give low values): 1
- normalized growth (S. cerevisiae deletion strains, locus YKL190W, strain CNB1, hits give low values): 0.992
- normalized growth (S. cerevisiae deletion strains, locus YKR001C, strain vps1, hits give low values): 0.837 (active)
- normalized growth (S. cerevisiae deletion strains, locus YKR026C, strain gcn3, hits give low values): 1.01
- normalized growth (S. cerevisiae deletion strains, locus YKR091W, strain srl3, hits give low values): 1.01
- normalized growth (S. cerevisiae deletion strains, locus YLL001W, strain dnm1, hits give low values): 1.03
- normalized growth (S. cerevisiae deletion strains, locus YLL026W, hits give low values): 1.02
- normalized growth (S. cerevisiae deletion strains, locus YLL041C, strain sdh2, hits give low values): 1.01
- normalized growth (S. cerevisiae deletion strains, locus YLR027C, strain aat2, hits give low values): 1.02
- normalized growth (S. cerevisiae deletion strains, locus YLR039C, strain RIC1, hits give low values): 0.826
- normalized growth (S. cerevisiae deletion strains, locus YLR058C, strain SHM2, hits give low values): 0.99
- normalized growth (S. cerevisiae deletion strains, locus YLR102C, strain apc9, hits give low values): 0.968
- normalized growth (S. cerevisiae deletion strains, locus YLR113W, strain HOG1, hits give low values): 0.93
- normalized growth (S. cerevisiae deletion strains, locus YLR221C, strain rsa3, hits give low values): 1.04
- normalized growth (S. cerevisiae deletion strains, locus YLR258W, strain gsy2, hits give low values): 1.02
- normalized growth (S. cerevisiae deletion strains, locus YLR262C, strain YPT6 (second series), hits give low values): 1.01
- normalized growth (S. cerevisiae deletion strains, locus YLR262C, strain YPT6, hits give low values): 0.899
- normalized growth (S. cerevisiae deletion strains, locus YLR268W, strain sec22, hits give low values): 0.96
- normalized growth (S. cerevisiae deletion strains, locus YLR320W, strain mms22, hits give low values): 1.03
- normalized growth (S. cerevisiae deletion strains, locus YLR330W, strain CHS5, hits give low values): 0.987
- normalized growth (S. cerevisiae deletion strains, locus YLR342W, strain FKS1 (second series), hits give low values): 0.96
- normalized growth (S. cerevisiae deletion strains, locus YLR342W, strain FKS1, hits give low values): 1.01
- normalized growth (S. cerevisiae deletion strains, locus YLR357W, strain rsc2, hits give low values): 1.09
- normalized growth (S. cerevisiae deletion strains, locus YLR370C, strain arc18, hits give low values): 1.03
- normalized growth (S. cerevisiae deletion strains, locus YLR371W, strain rom2, hits give low values): 0.974
- normalized growth (S. cerevisiae deletion strains, locus YLR384C, strain iki3, hits give low values): 1.03
- normalized growth (S. cerevisiae deletion strains, locus YLR418C, strain cdc73, hits give low values): 0.896
- normalized growth (S. cerevisiae deletion strains, locus YML016C, strain PPZ1, hits give low values): 0.981
- normalized growth (S. cerevisiae deletion strains, locus YML032C, strain rad52, hits give low values): 0.974
- normalized growth (S. cerevisiae deletion strains, locus YML120C, strain ndi1, hits give low values): 1.01
- normalized growth (S. cerevisiae deletion strains, locus YML124C, strain tub3, hits give low values): 0.972
- normalized growth (S. cerevisiae deletion strains, locus YMR058W, strain fet3, hits give low values): 1.03
- normalized growth (S. cerevisiae deletion strains, locus YMR078C, strain ctf18, hits give low values): 0.976
- normalized growth (S. cerevisiae deletion strains, locus YMR125W, strain sto1, hits give low values): 1.03
- normalized growth (S. cerevisiae deletion strains, locus YMR129W, hits give low values): 1.02
- normalized growth (S. cerevisiae deletion strains, locus YMR205C, strain PFK2, hits give low values): 1.02
- normalized growth (S. cerevisiae deletion strains, locus YMR223W, strain ubp8, hits give low values): 0.982
- normalized growth (S. cerevisiae deletion strains, locus YMR231W, strain pep5, hits give low values): 1.03
- normalized growth (S. cerevisiae deletion strains, locus YMR263W, strain SAP30, hits give low values): 0.982 and 1
- normalized growth (S. cerevisiae deletion strains, locus YMR307W, strain GAS1, hits give low values): 0.832
- normalized growth (S. cerevisiae deletion strains, locus YNL067W, strain RPL9B, hits give low values): 0.99
- normalized growth (S. cerevisiae deletion strains, locus YNL071W, strain lat1, hits give low values): 1.02
- normalized growth (S. cerevisiae deletion strains, locus YNL128W, strain TEP1, hits give low values): 1.01
- normalized growth (S. cerevisiae deletion strains, locus YNL153C, strain GIM3, hits give low values): 0.99 and 0.977
- normalized growth (S. cerevisiae deletion strains, locus YNL175C, strain NOP13, hits give low values): 0.977
- normalized growth (S. cerevisiae deletion strains, locus YNL183C, strain NPR1, hits give low values): 0.91
- normalized growth (S. cerevisiae deletion strains, locus YNL197C, strain WHI3, hits give low values): 0.968
- normalized growth (S. cerevisiae deletion strains, locus YNL209W, strain ssb2, hits give low values): 1.01
- normalized growth (S. cerevisiae deletion strains, locus YNL224C, strain SQS1, hits give low values): 0.96
- normalized growth (S. cerevisiae deletion strains, locus YNL233W, strain BNI4, hits give low values): 0.955
- normalized growth (S. cerevisiae deletion strains, locus YNL248C, strain rpa49, hits give low values): 1.06
- normalized growth (S. cerevisiae deletion strains, locus YNL250W, strain rad50, hits give low values): 0.989
- normalized growth (S. cerevisiae deletion strains, locus YNL271C, strain bni1, hits give low values): 0.975
- normalized growth (S. cerevisiae deletion strains, locus YNL298W, strain CLA4, hits give low values): 0.978
- normalized growth (S. cerevisiae deletion strains, locus YNL307C, strain MCK1, hits give low values): 0.958
- normalized growth (S. cerevisiae deletion strains, locus YNL322C, strain KRE1 (second series), hits give low values): 1.02
- normalized growth (S. cerevisiae deletion strains, locus YNL322C, strain KRE1, hits give low values): 0.997 and 1.04
- normalized growth (S. cerevisiae deletion strains, locus YNR049C, strain mso1, hits give low values): 1.02
- normalized growth (S. cerevisiae deletion strains, locus YNR052C, strain pop2, hits give low values): 0.978
- normalized growth (S. cerevisiae deletion strains, locus YOL006C, strain TOP1, hits give low values): 0.851
- normalized growth (S. cerevisiae deletion strains, locus YOL012C, strain htz1): 1.09
- normalized growth (S. cerevisiae deletion strains, locus YOL147C, strain pex11, hits give low values): 0.978
- normalized growth (S. cerevisiae deletion strains, locus YOR001W, strain rrp6, hits give low values): 1.05
- normalized growth (S. cerevisiae deletion strains, locus YOR061W, strain CKA2, hits give low values): 0.987
- normalized growth (S. cerevisiae deletion strains, locus YOR069W, strain VPS5, hits give low values): 0.99
- normalized growth (S. cerevisiae deletion strains, locus YOR070C, strain gyp1, hits give low values): 1
- normalized growth (S. cerevisiae deletion strains, locus YOR080W, strain dia2, hits give low values): 1.03
- normalized growth (S. cerevisiae deletion strains, locus YOR083W, strain WHI5 (second series), hits give low values): 0.9
- normalized growth (S. cerevisiae deletion strains, locus YOR083W, strain WHI5, hits give low values): 0.999
- normalized growth (S. cerevisiae deletion strains, locus YOR106W, strain vam3, hits give low values): 1.04
- normalized growth (S. cerevisiae deletion strains, locus YOR136W, strain idh2, hits give low values): 0.981
- normalized growth (S. cerevisiae deletion strains, locus YOR144C, strain elg1, hits give low values): 0.966
- normalized growth (S. cerevisiae deletion strains, locus YOR184W, strain ser1, hits give low values): 0.939
- normalized growth (S. cerevisiae deletion strains, locus YOR231W, strain MKK1, hits give low values): 0.952
- normalized growth (S. cerevisiae deletion strains, locus YOR265W, strain rbl2, hits give low values): 1
- normalized growth (S. cerevisiae deletion strains, locus YOR270C, strain vph1, hits give low values): 1.03
- normalized growth (S. cerevisiae deletion strains, locus YOR290C, strain snf2, hits give low values): 1.02
- normalized growth (S. cerevisiae deletion strains, locus YOR316C, strain cot1, hits give low values): 0.977
- normalized growth (S. cerevisiae deletion strains, locus YPL051W, strain arl3, hits give low values): 1
- normalized growth (S. cerevisiae deletion strains, locus YPL055C, strain LGE1, hits give low values): 0.953 and 1.01
- normalized growth (S. cerevisiae deletion strains, locus YPL078C, strain atp4, hits give low values): 1
- normalized growth (S. cerevisiae deletion strains, locus YPL106C, strain sse1, hits give low values): 1.01
- normalized growth (S. cerevisiae deletion strains, locus YPL240C, strain hsp82, hits give low values): 1
- normalized growth (S. cerevisiae deletion strains, locus YPL241C, strain CIN2, hits give low values): 0.985 and 1
- normalized growth (S. cerevisiae deletion strains, locus YPL256C, strain CLN2, hits give low values): 0.991
- normalized growth (S. cerevisiae deletion strains, locus YPR119W, strain clb2, hits give low values): 0.973
- normalized growth (S. cerevisiae deletion strains, locus YPR141C, strain kar3, hits give low values): 0.98
- normalized growth (S. cerevisiae deletion strains, locus YPR163C, strain tif3, hits give low values): 0.987
- normalized growth (S. cerevisiae deletion strains, locus YPR167C, strain met16, hits give low values): 0.984
- normalized growth (S. cerevisiae deletion strains, strain wtn01, hits give low values): 0.954
- normalized growth (S. cerevisiae strains, strain wild type, hits give low values): 0.986
